The test system of test [1] is Wnt5a (protein binding on small-molecule microarray). In words: Wnt5a binders on small-molecule microarray, primary screen, biophysical, 635/667 nm fluorescence (AID 1142).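 Also: fluorescence read at 667 nm with signal to noise per printed feature.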 To be noted: 635 nm fluorescence, higher = more signal.
A short description of test [2]: cell viability in Huh7 cells, primary screen, cytotoxicity control for HCV replication inhibitor project, CellTiter-Glo luminescence, basal, 48 h (AID 1143).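 Also: Huh7 hepatoma cells carrying a hepatitis C replication reporter with no stimulus; test concentration not given here.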 As to conditions: Huh7 HCV replicon, higher = more signal, called active from +8 up or from −8 down.
The nature of test [3]: P. aeruginosa biofilm formation inhibitors, primary screen, PAO1 strain, BacTiter-Glo luminescence, LB-PBS (AID 1144). As to conditions: 12 h, higher = more signal.
The nature of test [4]: CREB reporter modulators without forskolin, primary screen, cell-based, PC12, CRE-LacZ reporter, unstimulated (AID 1145). As to conditions: no forskolin, luminescence, 4.5 h, higher = more signal, called active from +8 up or from −8 down.
Test [5] can be described thus: CREB reporter modulators under forskolin, primary screen, cell-based, PC12, CRE-LacZ reporter, forskolin-stimulated (AID 1146).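 Also: PC12 cells with 6xCRE LacZ reporter stimulated by forskolin 10 µM; beta-galactosidase reporter signal reflecting CREB driven transcription.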 To be noted: luminescence, 4.5 h, higher = more signal, called active from +8 up or from −8 down.
Test [6] deals with Streptavidin (Streptomyces avidinii) (UniProt P22629). In words: streptavidin binders on small-molecule microarray, primary screen, artefact control for SMM compound annotation, biophysical, 635/667 nm fluorescence (AID 1147).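 Also: signal reflects streptavidin binding to arrayed compounds as a control protein.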 As to conditions: streptavidin binding, higher = more signal.
A short description of test [7]: small-molecule binders of probe aInhba, primary screen, biochemical, small-molecule microarray, 635/667 nm fluorescence (AID 1148).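 Also: score merges 667nm spot fluorescence with signal-to-noise for antibody binding to printed compounds.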 To be noted: higher = more signal.
The target of test [8] is Torsin-1A (Homo sapiens) (UniProt O14656). Put plainly: torsin A binders from cell lysate, primary screen, small-molecule microarray, wild-type, 635/667 nm (AID 1149). To be noted: COS7 hTOR1A-WT lysate, 635 nm fluorescence, higher = more signal.
Test [9] shares this target. In words: small-molecule binders of mutant TOR1A in lysate, primary screen, cell lysate, small-molecule microarray, COS7 lysate, 635/667 nm fluorescence (AID 1150).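 Also: score pools 667 nm emission and signal to noise measuring lysate protein binding.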 As to conditions: COS7 hTOR1A mutant lysate, 635 nm fluorescence, higher = more signal.
The test system of test [10] is Sonic hedgehog protein (Shh). Put plainly: small-molecule binders of Shh protein, primary screen, biochemical, small-molecule microarray, 635/667 nm fluorescence (AID 1151).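 Also: Shh protein binding to compounds spotted on small-molecule microarray slides; score combines spot fluorescence intensity with signal-to-noise across triplicate slides.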 As to conditions: small-molecule microarray binding, 635 nm fluorescence; higher = more signal.
Test [11] in a line: E. coli DRC41 culture turbidity changes, primary screen, E. coli filamentation inducer project, strain DRC41, OD650, 48 h (AID 1152).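 Also: E. coli MC1000 strain DRC41 lacking acrAB efflux pump and sulA.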 As to conditions: E. coli DRC41 (acrAB sulA), higher = more signal, called active from +8 up or from −8 down.
The nature of test [12]: small-molecule binders of probe aLefty1, primary screen, biochemical, small-molecule microarray, 635/667 nm fluorescence (AID 1153).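 Also: score merges spot fluorescence with signal-to-noise ratio from the scanned slide images.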 As to conditions: higher = more signal.
The nature of test [13]: PSAC antagonists in infected red cells, primary screen, cell-based, P. falciparum Indochina, OD700, 1 h (AID 1154). To be noted: P. falciparum Indochina infected RBC osmotic lysis, higher = more signal, called active from +8 up or from −8 down.
A short description of test [14]: PSAC antagonists in infected red cells, primary screen, cell-based, P. falciparum Indochina, OD700, 2 h (AID 1155).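 Also: lysis reports solute entry through the parasite surface anion channel PSAC; channel blockers reduce lysis of infected cells.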 As to conditions: P. falciparum Indochina infected erythrocytes, osmotic lysis OD700; higher = more signal, called active from +8 up or from −8 down.
A short description of test [15]: osmotic lysis modulators in infected erythrocytes, primary screen, PSAC antagonist project, cell-based, P. falciparum Indochina, OD700, 3 h (AID 1156). To be noted: higher = more signal, called active from +8 up or from −8 down.
Test [16] in a line: PSAC antagonists in infected red cells, primary screen, cell-based, P. falciparum Indochina, OD700, 18 h (AID 1157). As to conditions: P. falciparum Indochina infected erythrocytes, osmotic lysis OD700, 18 h; higher = more signal, called active from +8 up or from −8 down.
A short description of test [17]: modulators of S6 phosphorylation in cells, primary screen, cell-based, A549, cytoblot, luminescence, serum-stimulated (AID 1158).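 Also: serum-stimulated A549 lung adenocarcinoma cells; signal is phosphorylated S6 detected by cytoblot immunostaining with HRP secondary.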 To be noted: A549 phospho-S6 cytoblot, 5 h, higher = more signal.
Test [18] deals with NADPH oxidase 2 (Homo sapiens) (UniProt P04839). In words: NOX2-dependent H2O2 signal modulators, primary screen, NOX inhibitor project, cell-based, HEK293-NOX2, PMA-stimulated, Amplex Red fluorescence (AID 1159). Also: test concentration not given here. To be noted: 45 min, higher = more signal, called active from +8 up or from −8 down.
The target of test [19] is NADPH oxidase 4 (Homo sapiens) (UniProt Q9NPH5). Put plainly: NOX4-dependent H2O2 signal modulators, primary screen, NOX inhibitor project, cell-based, HEK293-NOX4, tetracycline-induced, Amplex Red fluorescence (AID 1160). As to conditions: 45 min, higher = more signal, called active from +8 up or from −8 down.
For test [20], the target named is NADPH oxidase 5 (Homo sapiens) (UniProt Q96PH1). In words: NOX5-dependent H2O2 signal modulators, primary screen, NOX inhibitor project, cell-based, HEK293-NOX5, Amplex Red fluorescence (AID 1161). To be noted: HEK293-NOX5, ionomycin, 45 min, higher = more signal.

SMILES strings stand for the structures. Calls of active or inactive are those of the source. Unless noted, no rule for the calls is given here.

Chain of NADPH oxidase 2 (Homo sapiens) (P04839 whole entry, looked up): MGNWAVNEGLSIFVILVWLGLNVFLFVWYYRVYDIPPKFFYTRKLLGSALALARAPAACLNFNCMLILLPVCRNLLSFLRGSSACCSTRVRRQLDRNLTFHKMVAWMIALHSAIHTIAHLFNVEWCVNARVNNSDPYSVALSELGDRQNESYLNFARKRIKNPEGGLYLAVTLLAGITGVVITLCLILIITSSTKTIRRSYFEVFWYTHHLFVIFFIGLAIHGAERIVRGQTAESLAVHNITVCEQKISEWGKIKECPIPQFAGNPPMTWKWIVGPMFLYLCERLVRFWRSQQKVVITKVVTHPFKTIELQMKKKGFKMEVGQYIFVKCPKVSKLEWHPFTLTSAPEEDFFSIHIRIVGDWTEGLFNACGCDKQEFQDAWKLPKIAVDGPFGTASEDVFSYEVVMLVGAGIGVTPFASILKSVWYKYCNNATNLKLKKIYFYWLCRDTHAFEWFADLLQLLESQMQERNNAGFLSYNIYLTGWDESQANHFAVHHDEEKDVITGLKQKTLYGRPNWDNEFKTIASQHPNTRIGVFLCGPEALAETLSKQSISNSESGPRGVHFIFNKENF
Chain of Streptavidin (Streptomyces avidinii) (P22629 whole entry, looked up): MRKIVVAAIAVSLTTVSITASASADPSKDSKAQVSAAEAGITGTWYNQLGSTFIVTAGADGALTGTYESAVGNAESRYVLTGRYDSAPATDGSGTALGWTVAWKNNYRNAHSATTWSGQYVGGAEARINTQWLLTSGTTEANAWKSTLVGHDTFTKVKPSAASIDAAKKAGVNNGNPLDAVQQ
Chain of Torsin-1A (Homo sapiens) (O14656 whole entry, looked up): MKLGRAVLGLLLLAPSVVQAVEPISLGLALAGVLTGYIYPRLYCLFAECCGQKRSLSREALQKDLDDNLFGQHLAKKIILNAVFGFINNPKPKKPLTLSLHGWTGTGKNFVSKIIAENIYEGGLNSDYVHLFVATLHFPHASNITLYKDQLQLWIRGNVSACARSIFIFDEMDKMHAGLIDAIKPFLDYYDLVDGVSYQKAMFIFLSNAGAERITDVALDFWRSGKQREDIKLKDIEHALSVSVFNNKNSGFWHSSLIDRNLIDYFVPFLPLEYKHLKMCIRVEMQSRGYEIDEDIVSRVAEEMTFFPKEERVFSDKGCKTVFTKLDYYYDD
Chain of NADPH oxidase 4 (Homo sapiens) (Q9NPH5 whole entry, looked up): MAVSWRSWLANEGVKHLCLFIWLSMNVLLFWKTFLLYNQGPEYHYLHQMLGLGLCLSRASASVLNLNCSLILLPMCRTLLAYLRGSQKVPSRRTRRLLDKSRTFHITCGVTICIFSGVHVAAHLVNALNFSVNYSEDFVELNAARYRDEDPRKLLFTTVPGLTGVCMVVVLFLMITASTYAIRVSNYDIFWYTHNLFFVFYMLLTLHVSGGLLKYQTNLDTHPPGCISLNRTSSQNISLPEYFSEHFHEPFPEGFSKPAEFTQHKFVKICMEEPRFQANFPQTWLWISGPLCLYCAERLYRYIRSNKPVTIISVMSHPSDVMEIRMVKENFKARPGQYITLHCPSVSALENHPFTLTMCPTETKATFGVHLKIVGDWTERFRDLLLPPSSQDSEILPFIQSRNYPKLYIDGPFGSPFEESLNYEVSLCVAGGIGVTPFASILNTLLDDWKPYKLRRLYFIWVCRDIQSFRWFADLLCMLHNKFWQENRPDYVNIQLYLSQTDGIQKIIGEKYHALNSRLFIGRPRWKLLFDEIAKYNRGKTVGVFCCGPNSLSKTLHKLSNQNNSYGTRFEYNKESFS
Chain of NADPH oxidase 5 (Homo sapiens) (Q96PH1 whole entry, looked up): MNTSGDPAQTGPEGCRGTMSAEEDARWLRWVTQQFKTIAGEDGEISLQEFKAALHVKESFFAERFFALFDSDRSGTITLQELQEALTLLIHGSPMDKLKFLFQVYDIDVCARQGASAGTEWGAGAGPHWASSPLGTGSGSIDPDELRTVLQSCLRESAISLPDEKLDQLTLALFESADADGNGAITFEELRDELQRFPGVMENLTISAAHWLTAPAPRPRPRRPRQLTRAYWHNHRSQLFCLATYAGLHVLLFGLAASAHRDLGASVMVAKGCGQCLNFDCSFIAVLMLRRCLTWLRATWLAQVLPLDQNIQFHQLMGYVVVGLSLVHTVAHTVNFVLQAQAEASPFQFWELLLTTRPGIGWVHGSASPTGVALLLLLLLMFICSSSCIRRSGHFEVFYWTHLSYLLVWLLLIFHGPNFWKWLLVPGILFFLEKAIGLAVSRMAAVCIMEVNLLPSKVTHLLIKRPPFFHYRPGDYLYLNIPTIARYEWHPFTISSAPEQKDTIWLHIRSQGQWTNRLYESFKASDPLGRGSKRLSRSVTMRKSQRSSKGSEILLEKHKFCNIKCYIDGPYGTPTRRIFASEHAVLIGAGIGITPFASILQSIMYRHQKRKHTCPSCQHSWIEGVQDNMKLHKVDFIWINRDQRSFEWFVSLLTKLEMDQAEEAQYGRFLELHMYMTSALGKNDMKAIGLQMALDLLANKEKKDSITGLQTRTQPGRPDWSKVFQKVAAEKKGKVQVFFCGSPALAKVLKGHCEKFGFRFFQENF

For the compound `CN1C(=O)[C@@]2(Cc3ccccc3)N=C(c3ccc(OCCCO)cc3)O[C@H]2c2ccccc21`, the composite z-score is 0.634 in test [1]; 0.0831 in test [6]; 0.382 in test [7]; 0.266 with Torsin-1A (Homo sapiens) [8]; -0.0779 with Torsin-1A (Homo sapiens) [9]; 1.45 in test [10]. In test [12], this compound yielded a composite z-score of 0.501. In addition, the z-score in test [2] was -4.44 (inactive); in [3] it was -0.458 (inactive); in test [4] it was 1.04 (inactive); in [5] it was -1.67 (inactive); in test [11], -0.0237 (inactive); in [13], 31.8 (active). Besides, the z-score in test [14] is 30.4 (active); in [15], 2.93 (inactive); in test [16], 2.65 (inactive); in test [17], 0.385; in [18] it was -1.74 (inactive); in test [19] it was 0.151 (inactive). This compound also displayed a z-score in [20] of -1.64.

With `C=C[C@@H](C)[C@@H](OC(=O)Nc1ccc(SC)cc1)c1ccc(OCCO)cc1`, the composite z-score in test [1] is 0.382; in test [6], 0.929; in test [7], -0.151; in the test with Torsin-1A (Homo sapiens) [8] it was 0.495; with Torsin-1A (Homo sapiens) [9], 1.04; in test [10], 0.487. This compound registered a composite z-score in [12] of -0.156. The z-score in test [2] is -3.1 (inactive); in test [3] it was -0.882 (inactive); in [4], 0.236 (inactive); in test [5], -0.162 (inactive); in test [11], -0.707 (inactive); in test [13], 29.1 (active). The z-score in test [14] was 20.2 (active); in [15], 4.42 (inactive); in [16], 1.9 (inactive); in [17], 0.241; in [18] it was -1.21 (inactive); in test [19], -0.0499 (inactive). The compound also registered a z-score in test [20] of -0.431.

Consider `C=CC1c2cc(O)c(OC)cc2CCN1Cc1ccc([N+](=O)[O-])o1` (stereo not given), for which the composite z-score in [1] is 0.17; in [6], 0.39; in test [7] it was 0.027; in the test with Torsin-1A (Homo sapiens) [8], -0.17; in the test with Torsin-1A (Homo sapiens) [9] it was 0.745; in test [10], -0.873. For the same compound, in test [12], the composite z-score was 0.0455. Further, the z-score in [2] was -0.244 (inactive); in test [3], 1.47 (inactive); in [4], -0.321 (inactive); in test [5], -0.625 (inactive); in test [11] it was 1.09 (inactive); in test [13], 7.89 (inactive). The z-score is 1.17 (inactive) in test [14]; -0.0585 (inactive) in [15]; 0.596 (inactive) in test [16]; 0.325 in test [17]; -3.42 (inactive) in test [18]; -3.12 (inactive) in test [19]. The same compound gave a z-score in test [20] of -3.25.

With `COCCOC(=O)N1C(=O)[C@@]2(c3cc(C#CCC(C(=O)OC)C(=O)OC)ccc31)[C@H](C(=O)NC[C@H](O)c1ccccc1)[C@H]1C(=O)O[C@H](c3ccccc3)[C@H](c3ccccc3)N1[C@@H]2c1ccc(OCCO)cc1`, the composite z-score in test [1] is -0.157; in [6] it was 0.688; in [7], -0.0804; with Torsin-1A (Homo sapiens) [8], -0.012; with Torsin-1A (Homo sapiens) [9], 0.367; in test [10], 1.69. Further, the composite z-score in [12] was -0.118. In addition, the z-score was -1.01 (inactive) in test [2]; 0.366 (inactive) in test [3]; 0.895 (inactive) in test [4]; -0.102 (inactive) in test [5]; 0.0789 (inactive) in [11]; 7.02 (inactive) in test [13]. Also, the z-score in test [14] is 2.02 (inactive); in test [15] it was 0.53 (inactive); in [16], 1.12 (inactive); in test [17] it was -0.273; in test [18], 1.41 (inactive); in [19] it was 0.805 (inactive). In [20], this compound returned a z-score of 0.938.

For the compound `Cc1ccc(S[C@]2(C(=O)NC(C)C)CC(=O)N(C(C)C)[C@@H]2c2ccc(CO)cc2I)cc1`, the composite z-score in test [1] is -0.0983; in test [6], -0.368; in test [7], -0.15; in the test with Torsin-1A (Homo sapiens) [8], -1.07; with Torsin-1A (Homo sapiens) [9], 0.885; in test [10] it was -0.244. The same compound returned a composite z-score in test [12] of 0.207. For the same compound, the z-score in test [2] was -2.59 (inactive); in test [3], -0.468 (inactive); in test [4] it was 0.324 (inactive); in test [5] it was -0.3 (inactive); in [11], -0.745 (inactive); in test [13], 4.77 (inactive). Besides, the z-score in [14] was 0.342 (inactive); in test [15], 0.59 (inactive); in [16], 0.397 (inactive); in [17] it was 0.293; in test [18] it was 1.8 (inactive); in test [19] it was -1.53 (inactive). The same compound showed a z-score in test [20] of -0.227.

Regarding `CCCCC(=C=CC[C@H](O)c1ccc(OCCO)cc1)C[C@H](O)COCc1ccccc1`, the composite z-score in [1] is -0.0866; in test [6], -0.499; in [7] it was -0.145; in the test with Torsin-1A (Homo sapiens) [8], -0.327; in the test with Torsin-1A (Homo sapiens) [9] it was 0.388; in test [10] it was 0.571. In test [12], the composite z-score is -0.235. The z-score in [2] is -0.92 (inactive); in [3] it was 0.403 (inactive); in [4] it was 10.3 (active); in [5], 0.434 (inactive); in test [11] it was -0.088 (inactive); in test [13], 18.2 (active). The z-score in [14] was 3.18 (inactive); in [15], 0.871 (inactive); in test [16], 1.02 (inactive); in [17] it was -0.881; in test [18] it was -0.751 (inactive); in test [19] it was -0.446 (inactive). This compound also came in with a z-score in test [20] of -2.05.

On to `C=C(CCCC)/C(=C/C[C@H](OC(C)=O)c1ccc(OCCO)cc1)c1cc(C(=O)OC)ccc1OC`, for which the composite z-score was 0.613 in test [1]; 0.156 in test [6]; 0.0363 in test [7]; -0.453 with Torsin-1A (Homo sapiens) [8]; 0.886 in the test with Torsin-1A (Homo sapiens) [9]; 0.803 in [10]. Besides, the composite z-score in [12] is -0.0378. The z-score in test [2] is -1.03 (inactive); in [3] it was -0.8 (inactive); in [4], 8.05 (active); in [5], -0.499 (inactive); in test [11] it was 0.564 (inactive); in test [13], 24.5 (active). The z-score in test [14] was 7.58 (inactive); in [15], 2.3 (inactive); in test [16] it was 1.48 (inactive); in test [17], 0.376; in test [18], -0.338 (inactive); in test [19] it was -0.759 (inactive). The compound further came in with a z-score in test [20] of -1.56.

On to `COc1ccc(NC(=O)O[C@H]2[C@@H]3OC(=O)[C@H](Cc4cccc(Br)c4)C/C=C/C[C@@H](Cc4cccc(Br)c4)C(=O)O[C@H]3[C@@H](OC)O[C@@H]2CO)cc1`, for which the composite z-score is 0.232 in test [1]; 0.328 in [6]; 0.318 in test [7]; 0.344 with Torsin-1A (Homo sapiens) [8]; 1.34 in the test with Torsin-1A (Homo sapiens) [9]; 0.597 in test [10]. The compound further came in with a composite z-score in test [12] of 0.358. Further, the z-score was -0.878 (inactive) in [2]; 0.388 (inactive) in test [3]; 0.753 (inactive) in test [4]; -0.686 (inactive) in test [5]; 0.446 (inactive) in test [11]; 0.469 (inactive) in test [13]. The z-score in test [14] was -0.173 (inactive); in test [15], -0.284 (inactive); in [16] it was 0.434 (inactive); in test [17], 0.353; in test [18] it was -1.73 (inactive); in test [19], -1.21 (inactive). Moreover, in [20], the z-score is -1.64.

For the origin of these results see PubChem BioAssay.
